# Compound activity (PubChem)
# DAX1 inh-1 = NR0B1 (DAX1) inhibition. 340,000 tested, 0.99% active. P51843. inhibition, % at 6.75 µM. HEK293 Gal4-DAX1 luciferase reporter, luminescence;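 active = inhibition above the mean over all tested compounds plus 3 SD, cut at about 4.2% in these data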;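 note: 0% = DAX1-transfected cells with DMSO and 100% = empty-vector control cells with DMSO; inhibition shows as a rise in luminescence from relieved DAX1 repression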
# Target sequence (P51843 207-470 limits assumed): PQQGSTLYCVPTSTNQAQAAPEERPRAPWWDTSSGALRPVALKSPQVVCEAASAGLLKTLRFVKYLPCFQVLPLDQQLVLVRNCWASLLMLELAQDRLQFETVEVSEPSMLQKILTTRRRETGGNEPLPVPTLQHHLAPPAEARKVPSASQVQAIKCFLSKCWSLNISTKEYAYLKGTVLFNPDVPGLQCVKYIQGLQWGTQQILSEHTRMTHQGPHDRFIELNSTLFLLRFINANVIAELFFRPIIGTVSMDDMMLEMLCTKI
# ssDAF12 agonist = activates DAF-12 receptor from parasite S. stercoralis | activation, % at 6.8 µM | AID 652126 | 370,000 tested, 1% active | HEK293 ssDAF-12/GRIP1 lit1-tk-luc reporter, luminescence; % of 3 µM dafachronic acid response;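 active = activation above the mean over all tested compounds plus 3 SD, cut at about 0.9% in these data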;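 note: 0% = DMSO-only wells and 100% = 3 µM delta7-dafachronic acid wells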
# hcDAF-12 act = H. contortus DAF-12 activation, primary screen | HEK293 hcDAF-12 lit1-tk-luc reporter, luminescence; 0% DMSO, 100% Δ7-dafachronic acid | activation, % at 6.8 µM | 370,000 tested, 1.4% active;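 active = activation above the mean of all tested compounds plus 3 SD, cut at about 5.5% in these data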;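 note: 100% = response to 3 µM Δ7-dafachronic acid high control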
# hgDAF-12 ag = activates the H. glycines DAF-12 receptor ligand-binding domain | HEK293 GAL4-hgDAF12 UAS-luciferase reporter, agonist luminescence; normalized to butyrate control | activation, % at 6.8 µM | 370,000 tested, 1.8% active;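 active = activation above a cutoff set at the mean of all screened compounds plus 3 SD, cut at about 10% in these data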;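 note: 0% = DMSO wells and 100% = sodium butyrate wells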
# DAX1 inh-2 = DAX1 (NR0B1) inhibition, primary screen. HEK293T StAR-luciferase reporter, SF-1/DAX-1 repression relief. inhibition, % at 6.8 µM. 370,000 tested, 1.1% active. AID 652010;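 active = inhibition above the mean over all tested compounds plus 3 SD, cut at about 3.6% in these data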;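 note: 0% = DAX-1 cells with DMSO and 100% = cells lacking DAX-1 with DMSO; higher inhibition means more luminescence from relief of DAX-1 repression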
# LXRb hcDAF ctr = activates human LXR-beta, counter-screen for hcDAF-12 agonists. HEK293 Gal4-LXR tk-luc reporter, luminescence, 24 h; normalized: DMSO 0%, positive control 100%. 3,400 tested, under 10 active. shares compounds with hcDAF-12 act. activation, % at 6.8 µM. AID 743027;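 active = mean percent activation of the reporter above a cutoff set as the average over tested compounds plus their standard deviation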
# hcDAF12 conf = hcDAF-12 agonism, confirmation assay. shares compounds with hcDAF-12 act. HEK293 hcDAF-12 lit1-tk-luc reporter, luminescence; % of Δ7-dafachronic acid response. activation, % at 6.8 µM. 3,400 tested, 61% active. AID 743032;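 active = mean activation across triplicate tests above the threshold derived from the earlier primary screen, cut at about 5.5% in these data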;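 note: 0% = DMSO only wells and 100% = 3 µM Δ7-dafachronic acid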
# Numbers without * were called inactive; / = no result shown. Rows were chosen to be rich in hits. Some 4.1% of all compounds tested hit in one or more screens of this group.
SMILES,DAX1 inh-1,ssDAF12 agonist,hcDAF-12 act,hgDAF-12 ag,DAX1 inh-2,LXRb hcDAF ctr,hcDAF12 conf
CCN1CCCC1CNC(=O)c1[nH]c2ccc(OC)cc2c1C (stereo unspecified),3,-1,-1,2,0,/,/
O=C(CC1SC(N2CCCC2)=NC1=O)Nc1ccc(C(=O)NCCOc2ccccc2F)cc1 (stereo unspecified),-1,-1,0,1,-1,/,/
Fc1ccc(C2Nc3cccc4cccc(c34)N2)cc1,1,0,7.1*,4,-1,0,3
COc1cccc(C(=O)NC(=S)Nc2cccnc2)c1,0,1.0*,7.8*,7,1,0,1
Cc1ccc(NC2CCCN(C(=O)C3CCCC3)C2)cc1C (stereo unspecified),0,-1,-2,0,0,/,/
CN1CCN(C(=O)c2ccc(-c3cccs3)s2)CC1,/,-1,1,9,2,/,/
Cc1ccc2nc(-c3sc4nc(C)cc(C)c4c3N)[nH]c2c1,0,2.3*,17*,4,4.0*,2,24*
Cc1cccc(/C(N)=N/OC(=O)c2ccc(F)cc2)c1,3,1,7.2*,13*,2,1,3
Clc1ccc2nc(-c3ccc(Br)s3)cn2c1,-2,1.0*,15*,11*,3,1,19*
COc1ccc(CCNC(=O)Cn2ncc3c2-c2cc(C)ccc2OC3)cc1,/,-2,-2,-3,-2,/,/
CCCOc1ccc(C2Nc3cccc4cccc(c34)N2)cc1,0,0,6.7*,2,0,0,4
O=c1c(N=Nc2ccccc2)c[nH]n1-c1ccccc1,2,0,3,10,2,/,/
CCn1c(/C=C\c2ccccc2C)nc2ccccc2c1=O,-1,-2,0,3,-1,/,/
O=C(CSC1=NS(=O)(=O)c2cc(F)ccc2N1)NCc1ccc(F)cc1,0,-1,0,0,1,/,/
CCCCCC/C(C)=C1/SC(=S)NC1=O,1,-1,-1,4,1,/,/
CCN1CCCC1CNC(=O)c1cc2ccc(OC)cc2[nH]1 (stereo unspecified),0,0,6.6*,3,1,0,2
CC(=O)C1(C)C(=O)N(c2ccc(F)cc2)C(=O)N1c1ccc(F)cc1 (stereo unspecified),-1,-1,0,0,-1,/,/
Cn1ccnc1Sc1ccc(/C=N/NC(=O)c2ccccc2O)cc1[N+](=O)[O-],0,1,9.5*,5,0,0,7.2*
O=C(N/N=C/c1ccccc1OC(=O)c1ccc2c(c1)OCO2)c1cccc(F)c1,2,-1,-1,5,0,/,/
CCn1c(/C=C/c2c(C)[nH]c3ccccc23)nc2ccccc2c1=O,0,0.9*,10*,5,0,0,4
O=C(CSC1=NS(=O)(=O)c2cc(Cl)ccc2N1)NCc1ccccc1,-1,-1,7.0*,1,-1,0,-1
CC1Oc2ccccc2OC1C(=O)Nc1nccs1 (stereo unspecified),1,1,3,7,1,/,/
COC(=O)c1cc2c(s1)-c1ccc(OC)cc1CC2,7.7*,0,7.1*,6,1,0,4
Cc1cc(NC(=O)C2Oc3ccccc3OC2C)no1 (stereo unspecified),-1,0,7.0*,2,0,0,2
c1ccc(N=Nc2ccc3cccccc2-3)cc1,2,1.8*,9.1*,6,0,1,10*
SMILES,DAX1 inh-1,ssDAF12 agonist,hcDAF-12 act,hgDAF-12 ag,DAX1 inh-2,LXRb hcDAF ctr,hcDAF12 conf
O=C(c1cccs1)c1ccc(-c2cccs2)s1,-1,2.1*,14*,17*,3,2,14*
COC(=O)[C@]12C[C@H](CC(=O)N3CCSCC3)C(=O)N(Cc3cccc4ccccc34)C1=C[C@H](C1CCCC1)O[C@@H]2C,/,-1,-3,1,0,/,/
Clc1ccc(-c2[nH]ncc2N=Nc2ccccc2)cc1,1,-1,0,-2,-1,/,/
CC(=O)N1[C@@H](CO)[C@@H](c2ccc(-c3cccc(F)c3)cc2)[C@@H]1CNCC1CCC1,/,0,0,0,0,/,/
O=C(NC(=S)Nc1cc([N+](=O)[O-])ccc1O)C1CC1,0,-1,9.6*,3,0,0,1
COC(=O)c1cc2c(s1)-c1ccccc1OC2,1,0,8.9*,4,1,0,3
O=C(Nc1ccccn1)c1onc2c1CCCC2,-3,0,8.0*,6,2,1,5.8*
Brc1ccc(-c2nc3ccccc3s2)s1,3,1.2*,10.0*,13*,1,1,11*
CCn1c(/C=C/c2ccccc2Cl)nc2ccccc2c1=O,2,-1,-1,2,0,/,/
O=C(Oc1ccccc1/C=C\C(=O)c1cc2ccccc2o1)c1cccc(F)c1,3,0,11*,10,0,1,7.2*
CCC(=O)Nc1cc2nn(-c3ccccc3)nc2cc1Cl,1,0,7.3*,8,2,2,13*
Nc1cc2[nH]c(=O)c3ccccc3c2cc1Br,2,1.1*,9.7*,3,3.7*,0,9.3*
Brc1ccc(C2Nc3cccc4cccc(c34)N2)cc1,1,0,1,-2,-1,/,/
C=CCn1c(SCc2c(Cl)cccc2Cl)nnc1-c1cccc(C)c1,/,-2,-3,-5,-2,/,/
CN1CCCCC(NC(=O)c2cccs2)C1=O (stereo unspecified),/,-1,-2,-1,0,/,/
O=C(Nc1ccc(F)cc1)OCc1cn(Cc2ccc(F)cc2)nn1,/,-1,-2,1,-1,/,/
COc1ccccc1N1CCN(C(=O)c2cc3c(s2)-c2ccccc2OC3)CC1,2,-1,1,3,0,/,/
COc1ccc(-c2cn3nc(C)c(C)nc3n2)cc1OC,1,0,1,1,3,/,/
COc1ccc(-n2c(SCC(=O)N(CC(C)C)CC(C)C)nnc2-c2ccncc2)cc1,/,-2,-2,1,0,/,/
CCn1c(/C=C/c2c[nH]c3ccccc23)nc2ccccc2c1=O,5.2*,1.4*,8.6*,12*,3,1,7.8*
Nc1ccc(N=Nc2ccccc2)c2ccccc12,1,1,8.2*,1,0,0,5
Nc1cc2c(cc1Br)[nH]c(=O)c1ccccc12,1,-1,3,0,-1,/,/
COc1ccc(-c2cn3cc(Cl)ccc3n2)cc1OC,2,1,8.6*,9,2,0,5
